Measurements reported in PubChem BioAssay (Tox21).
Calls of active or inactive are those of the source. Calls follow the shape of the dose curve; as a rule, active = well fitted curve in the direction sought with a large enough effect in the repeat runs; inconclusive = weak or mixed curves; inactive = flat fitted curve, though single readings scatter.

assay: qHTS assay to test for compound auto fluorescence at 460 nm (blue) in HepG2 cell free culture (AID 720685); details: Cell-free culture medium, blue autofluorescence 405/460 nm; series mostly up to 91.3 µM; fluorescence, % of fluorescent control: at the top concentration
Text: U.S. Tox21 Program National Center for Advancing Translational Sciences [NCATS] NIH Chemical Genomics Center [NCGC] U.S. Environmental Protection Agency [EPA] National Institutes of Environmental Health Sciences [NIEHS] National Toxicology Program [NTP] U.S. Food and Drug Administration [FDA] Tox21 Assay Overview: Compound auto fluorescence often interferes with screening of the compound library against various biological targets and signaling pathways. Some of these compounds may have fluorophoric properties. Such properties may interfere with the assay outputs resulting in false positives and/or negatives. To decrease such complications and ensure the compound activities are relevant in terms of biological response, the Tox21 10K compound library was screened for auto fluorescence. From the fluorophores used as reporter signals in our screening assays, the auto fluorescence equivalencies of compounds against three fluorophores have been evaluated: Triamterene, Fluorescein and Rose Bengal sodium for blue, green and red fluorescence, respectively. The fluorescence intensities were measured using Excitation/Emission wavelengths at 405/460nm, 485/535nm and 540/590nm for blue, green and red labels, respectively. This assay includes the blue fluorescence data.
Tox21 Assay Protocol Summary: 5 uL of culture medium (MEM containing 10% FBS) per well was dispensed into black wall/clear bottom 1536-well plates using a Multidrop Combi Dispenser (ThermoFisher Scientific, Waltham, MA). After 23 nL compound or DMSO vehicle was transferred into assay plate by a pintool work station (Kalypsys, San Diego, CA), fluorescence intensities in the assay plates were measured by an Envision (PerkinElmer, Shelton, CT) plate reader using three labels for measuring blue, green and red fluorescence at […] 460, 535 and 590nm respectively.
% is scaled to controls: 0 for no effect and ±100 for the full control effect.

SMILES | fluorescence, % of fluorescent control | outcome
CCCCCCCCCCCC(=O)OC[C@@H](O)[C@H]1OC[C@H](OCCO)[C@H]1OCCO | -0.0581% (inactive) | –
CCCCCCCCCc1ccc(OCCOCCO)cc1 | – | inactive
O=C(O)c1ccco1 | -0.071% (inactive) | –
CC(COCCO)OCCO (stereo not given) | -0.0935% (inactive) | –
CC(=O)c1ccc2c(c1)N(CCCN1CCC(CCO)CC1)c1ccccc1S2 | -0.0052% [at 18.6 µM] (inactive) | –
C[C@H]1C[C@H]2[C@@H]3CCC4=CC(=O)C=C[C@]4(C)[C@@]3(Cl)[C@@H](O)C[C@]2(C)[C@@]1(O)C(=O)CO | -0.122% [at 46 µM] (inactive) | –
CCCCO | – | inactive
CCn1cc(C(=O)O)c(=O)c2cnc(N3CCNCC3)nc21 | 0.0041% [at 18.6 µM] (inactive) | –
CC1(c2ccccc2)OC(C(=O)O)=CC1=O (stereo not given) | 0.027% [at 46 µM] (inactive) | –
NC(N)=NCCC[C@H](N)C(=O)O | 0.0529% [at 46 µM] (inactive) | –
CCOC(=O)c1cccnc1 | 0.0484% [at 46 µM] (inactive) | –
CCCNCC(O)COc1ccccc1C(=O)CCc1ccccc1 (stereo not given) | -0.0065% [at 46 µM] (inactive) | –
CC(=O)[O][Al][O]C(C)=O | – | inactive
OCCNCc1ccccc1 | 0.0694% (inactive) | –
CC(=O)NO | -0.0655% [at 46 µM] (inactive) | –
Cc1cccc(C)c1NC(=O)CN(CC(=O)O)CC(=O)O | -0.0024% [at 46 µM] (inactive) | –
C=CC(=O)OCCOc1ccccc1 | 0.0707% (inactive) | –
COc1cc(C(=O)OCCCN2CCCN(CCCOC(=O)c3cc(OC)c(OC)c(OC)c3)CC2)cc(OC)c1OC | -0.0014% [at 46 µM] (inactive) | –
CCCCCCCC#N | 0.0798% (inactive) | –
Nc1cccc([N+](=O)[O-])c1 | 0.0067% (inactive) | –

SMILES | fluorescence, % of fluorescent control | outcome
C=C1C(=C/C=C2\CCC[C@]3(C)[C@@H]([C@H](C)/C=C/[C@@H](O)C4CC4)CC[C@@H]23)C[C@@H](O)C[C@@H]1O | 0.503% [at 46 µM] (inactive) | –
O=C(O)c1ccc(S(=O)(=O)O)cc1C(=O)O | -0.293% (inactive) | –
Nc1cccc(S(=O)(=O)c2cccc(N)c2)c1 | -0.0886% (inactive) | –
C=CCOC(=O)CCC1CCCCC1 | -0.0184% (inactive) | –
CCc1c(C(=O)NN2CCCCC2)nn(-c2ccc(Cl)cc2Cl)c1-c1ccc(Br)cc1 | 0.061% (inactive) | –
O=P(O)(OCc1ccccc1)OCc1ccccc1 | -0.114% (inactive) | –
NCCCN1CCOCC1 | 0.198% (inactive) | –
CCN(CC)CCOC(=O)C(c1ccccc1)C1CCCCC1 (stereo not given) | 0.0609% [at 46 µM] (inactive) | –
COc1ccc(C(=O)N2CCN(CC(=O)N3CCOCC3)CC2)cc1 | -0.0165% [at 46 µM] (inactive) | –
O=C(Nc1ccccc1)c1ccccc1O | 0.059% (inactive) | –
CCOC(=O)C1=C[C@]2(CC)CCCN3CCc4c(n1c1ccccc41)[C@@H]32 | – | inactive
C=C(C)C(=O)OCCOCC | 0.0819% (inactive) | –
Cc1nn(C)c(Oc2ccccc2)c1/C=N/OCc1ccc(C(=O)OC(C)(C)C)cc1 | 0.0575% (inactive) | –
CCCCCCCCCCCCN1CCCCCC1=O | -0.0077% (inactive) | –
CN1CCC(=C2c3ccccc3Sc3ccccc32)CC1 | 0.044% [at 46 µM] (inactive) | –
CN1CCC(N(Cc2cccs2)c2ccccc2)CC1 | 0.0088% [at 46 µM] (inactive) | –
CC1CCC(=O)C1=O (stereo not given) | 0.0415% [at 95.7 µM] (inactive) | –
C#C[C@]1(O)CC[C@H]2[C@@H]3CCc4cc(OC5CCCC5)ccc4[C@H]3CC[C@@]21C | -0.0044% [at 46 µM] (inactive) | –
O=[N+]([O-])c1cccc(S(=O)(=O)O)c1 | -0.107% [at 95.7 µM] (inactive) | –
COc1cc(Cl)ccc1Oc1ccc(Cl)cc1Cl | -0.128% (inactive) | –
